{"source": "ChEMBL document CHEMBL3433997", "about": "“St. Jude Leishmania screening dataset” (2016)"}
{"molecular_target": "Glucose transporter (Leishmania mexicana) (UniProt O61059)", "assay": "ST_JUDE_LEISH: Cytotoxicity at 2uM final concentration against transgenic Leishmania Mexicana promastigotes LmGT2 that are glucose transport deficient and complemented with the L. Mexicana glucose transporter 2. Activity is measured by DNA content using SYBR green in vitro", "assay_type": "functional", "units": {"inhibition": "%"}}
{"smiles": "CC(C)CCOc1ccc(NC(=O)c2cccs2)cc1", "inhibition": 5.27}
{"smiles": "CCN(CC)CCCN(CCCN(CC)CC)c1cc(C)nc(Nc2ccc3cc(Br)ccc3c2)n1", "inhibition": 3.03}
{"smiles": "COCCn1c(-c2cccc(Cl)c2)nn(-c2ccc([N+](=O)[O-])cc2C#N)c1=S", "inhibition": 3.5}
{"smiles": "COc1cccc(CN2CCCC(CCC(=O)Nc3ccc(C(F)(F)F)cc3)C2)c1O", "note": "(stereo not given)", "inhibition": 1.85}
{"smiles": "COc1ccc2nccc([C@@H](O)CN3CCC(NCc4nc5cc(F)ccc5o4)CC3)c2c1", "inhibition": 1.01}
{"smiles": "CC(Cc1ccc(OCCCCOc2ccccc2)cc1)NCCc1ccc(Oc2ccccc2)cc1", "note": "(stereo not given)", "inhibition": 78.2}
{"smiles": "COc1ccccc1Nc1nc(C)cc(NCc2ccc(-c3c(C)noc3C)cc2)n1", "inhibition": 0.51}
{"smiles": "CCOC(=O)[C@H](Cc1cccc2ccccc12)NC(=O)[C@H](CCC(=O)OC(C)(C)C)NC(=O)c1ccc(N(C)Cc2cnc3nc(N)nc(N)c3n2)cc1", "inhibition": 3.56}
{"smiles": "c1cc(OCCN2CCCC2)ccc1CNC1CCN(CC2CCCCC2)CC1", "inhibition": -4.21}
{"smiles": "CCOC(=O)NC1=NC(C)(C)N(OCc2ccc(Cl)c(Cl)c2)C(NC(=O)OCC)=N1", "inhibition": 2.54}
{"smiles": "O=C(/C=C/c1ccc(Cl)c(Cl)c1)N1CCC(CN2CCC(c3c[nH]c4ncccc34)CC2)CC1", "inhibition": 2.38}
{"smiles": "COc1ccc2ncc(Cl)c(CCN3C[C@H](CNCc4ccc5c(n4)NC(=O)CS5)[C@H](O)C3)c2n1", "inhibition": 2.02}
{"smiles": "c1ccc(Oc2ccc(Nc3ccnc4cc(-c5ccc(CN6CCNCC6)o5)ccc34)cc2)nc1", "inhibition": 5.3}
{"smiles": "COc1cc(C(=O)N2CCOC(CCN3CCC(c4ccc(Cl)cc4)CC3)(c3ccc(Cl)c(Cl)c3)C2)cc(OC)c1OC", "note": "(stereo not given)", "inhibition": 13.7}
{"smiles": "CC(C)n1cc(CN2CCCC(C(=O)Nc3cccc(-c4cc5ccccc5[nH]4)c3)C2)cn1", "note": "(stereo not given)", "inhibition": -0.59}
{"smiles": "CC(C)N1CCC(N(Cc2ccc(-c3ccc(C(F)(F)F)cc3)cc2)C(=O)CCCn2c(CCc3cccc(F)c3F)nc(=O)c3ccccc32)CC1", "inhibition": 6.72}
{"smiles": "CCCCCC(C)(C)NC[C@@H](O)[C@H](Cc1ccccc1)NC(=O)c1cc(NCC)cc(N2CCCC2=O)c1", "inhibition": -1.82}
{"smiles": "O=C(O)c1ccc(-c2cnc3ccc(NC4CCC(O)CC4)nn23)cc1", "note": "(stereo not given)", "inhibition": -0.34}
{"smiles": "Fc1ccc2[nH]c(-c3ccc(-c4ccc(CN5CCN(CCN6CCOCC6)CC5)cc4)s3)nc2c1", "inhibition": 1.83}
{"smiles": "COc1cc2c(cc1NS(=O)(=O)c1ccc(OCc3ccc(Br)cc3)cc1)CCN(C1CCC1)CC2", "inhibition": -0.51}
{"smiles": "CN1N=C2c3ccccc3CCC2C1c1ccc(C#N)cc1", "note": "(stereo not given)", "inhibition": 7.86}
{"smiles": "CCCC(C)Nc1nc(C)cc(NCCC(=O)Nc2ccccc2)n1", "note": "(stereo not given)", "inhibition": 2.55}
{"smiles": "O=C(NCc1ccccc1)NC(CCCN1CCC(Oc2cccc(Cl)c2)CC1)c1ccc(Cl)c(Cl)c1", "note": "(stereo not given)", "inhibition": -0.18}
{"smiles": "CN1CCN(CCCNc2ncc3c(-c4ccc(NC(=O)Nc5cc(C(F)(F)F)ccc5F)c(F)c4)nn(C)c3n2)CC1", "inhibition": 7.86}
{"smiles": "CN1CCN(Cc2ccc(-c3ccc4c(Nc5ccc(Oc6ccccn6)cc5)ccnc4c3)o2)CC1", "inhibition": -1.97}
{"smiles": "CCOc1cc(C(=O)Nc2ccc(-c3nc4ccccc4[nH]3)cc2)cc(OCC)c1OCC", "inhibition": 2.55}
{"smiles": "N#Cc1ccc2c(c1)CCN(CCC1CCC(NC(=O)c3cc4cccc([N+](=O)[O-])c4[nH]3)CC1)C2", "note": "(stereo not given)", "inhibition": 9.97}
{"smiles": "Cn1ccc2c3c(N)nc(N)nc3ccc21", "inhibition": 1.34}
{"smiles": "CCCNCc1ccc(-c2ccc(CN(CCOC)C(=O)COc3ccccc3Cl)cc2)nc1", "inhibition": -1.95}
{"smiles": "CCc1c(CCNCCCCCCNCCc2ccccc2)ccc(OC)c1OC", "inhibition": 2.63}
{"smiles": "O=C(Nc1cccc(CN2CCCN(CCc3ccccc3)CC2)c1)c1ccc(Cl)c(Cl)c1", "inhibition": -3.05}
{"smiles": "COc1cc(N(C)Cc2cnc3nc(N)nc(N)c3n2)cc(OC)c1OC", "inhibition": 3.15}
{"smiles": "CCCCCCCN(Cc1ccc(OC(C)(C)C(=O)OCC)cc1)C(=O)Nc1ccccc1OC(F)(F)F", "inhibition": 1.43}
{"smiles": "Cn1nc(-c2ccc(CN[C@@H]3CCc4ccc(O)cc43)cc2)c2cnc(NCCCN3CCCC3)nc21", "inhibition": 1.31}
{"smiles": "CN1CCC(Oc2ccc(Nc3nccc(NCC(O)c4ccccc4)n3)cc2Cl)CC1", "note": "(stereo not given)", "inhibition": -6.09}
{"smiles": "CCCc1ccc(N2C(N)=NC(N)=NC2(C)C)cc1", "inhibition": -2.29}
{"smiles": "Oc1ccc(Br)cc1C(O)CNCc1ccccc1OCc1ccccc1", "note": "(stereo not given)", "inhibition": 2.87}
{"smiles": "O=C(N[C@@H](Cc1ccccc1)C(=O)NCCN1CCCCC1)c1ccc(O)c(-c2ccc(Cl)c(Cl)c2)c1", "inhibition": 0.78}
{"smiles": "CCOc1ccc(Nc2ccc3nonc3c2S(=O)(=O)Nc2ccc(OCC)cc2)cc1", "inhibition": -0.61}
{"smiles": "O=C(Cc1ccc[n+]([O-])c1)Nc1cccc(-c2cccc(-c3nc4cc(F)ccc4[nH]3)c2)c1", "inhibition": 4.13}
